Results filed as inconclusive are left out. Active and inactive are the calls of the source. Calls follow the shape of the dose curve; as a rule, active = well fitted activation curve with a large enough effect; inconclusive = small, poorly fitted or top-dose-only effect; inactive = flat fitted curve, though single readings scatter.
Molecular target: Pyruvate kinase PKM (Homo sapiens) (UniProt P14618)
Assay: Confirmation Concentration-Response Assay for Activators of Human Muscle isoform 2 Pyruvate Kinase: for Probe SAR; also: nearly all actives have a fitted effect of over 60% in size
Settings: purified PKM2, ATP generation, Kinase-Glo luminescence; series mostly up to 57.5 µM
Source text: NIH Chemical Genomics Center [NCGC]
Matthew G. Vander Heiden, M.D., Ph.D. [Harvard Medical School, 77 Avenue Louis Pasteur, Boston, MA 02115]
Human pyruvate kinase muscle 2 (hPK-M2) enzyme was supplied as a highly purified (>95% pure) preparation from Harvard Medical School and assayed for its ability to generate ATP from ADP using phosphoenolpyruvate (PEP) as a substrate. ATP generation was detected in a coupled reaction by luciferase-mediated luminescence, an ATP-dependent process. […] The enzyme was assayed at an intermediate level of activity to screen for both inhibitors and activators.
NCGC Assay Protocol Summary:
Three uL of substrate mix (at r.t.) in assay buffer (50 mM Imidazole pH7.2, 50 mM KCl, 7 mM MgCl2, 0.01% Tween 20, 0.05% BSA) was dispensed into white solid bottom 1,536 well microtiter plates so that the final concentrations of substrates in the assay were 0.1 mM ADP and 0.5 mM PEP. 23 nL of compound were delivered by a pin tool and 1 uL of enzyme mix (final concentration of 0.1 nM) in assay buffer (4 degree Celsius) was added. Plates were incubated at room temperature for 1 hour. Two uL of detection mix (Kinase-Glo, Promega; at 4 degree Celsius protected from light) was added and luminescence read by a ViewLux (Perkin Elmer) at 1 second exposure/plate. Data were normalized to the uninhibited (column 3) and AC100 inhibition (no enzyme in column 2). To monitor activation, the first column contained a titration of the activator, NCGC00031955-03 (16-point 1:2 dilutions in duplicate starting at 57 uM) and the first 16 rows of column 4 contained 57 uM of NCGC00031955-03.
Potency is read from the fitted curve at half-maximal effect.

Pyruvate kinase PKM (Homo sapiens), sequence (P14618 whole entry, looked up, canonical isoform): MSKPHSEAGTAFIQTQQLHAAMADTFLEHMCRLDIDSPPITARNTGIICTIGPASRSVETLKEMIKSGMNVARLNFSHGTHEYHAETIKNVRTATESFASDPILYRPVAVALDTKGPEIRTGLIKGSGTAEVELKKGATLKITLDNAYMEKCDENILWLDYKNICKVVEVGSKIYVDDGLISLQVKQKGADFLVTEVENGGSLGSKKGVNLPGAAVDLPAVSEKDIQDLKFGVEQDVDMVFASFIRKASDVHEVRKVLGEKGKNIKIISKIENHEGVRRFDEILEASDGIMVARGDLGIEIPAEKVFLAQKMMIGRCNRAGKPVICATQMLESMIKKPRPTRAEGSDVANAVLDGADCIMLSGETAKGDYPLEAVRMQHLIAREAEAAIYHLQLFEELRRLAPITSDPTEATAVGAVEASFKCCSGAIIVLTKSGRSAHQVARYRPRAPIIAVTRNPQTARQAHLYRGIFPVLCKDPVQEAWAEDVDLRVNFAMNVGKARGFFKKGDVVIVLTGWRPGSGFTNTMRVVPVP

Potency, active:
CNc1cccc(S(=O)(=O)N2CCN(S(=O)(=O)c3ccc4c(c3)OCCO4)CC2)c1 259 nM, Cn1c2cc(S(C)=O)sc2c2cnn(Cc3cccc(O)c3)c(=O)c21 (stereo not given) 130 nM, Nc1ccc(S(=O)(=O)N2CCN(S(=O)(=O)c3ccc4c(c3)OCCO4)CC2)cc1 366 nM, COc1cc(F)c(S(=O)(=O)N2CCN(S(=O)(=O)c3cccc(NC(C)=O)c3)CC2)c(F)c1 3260 nM, O=C1CCc2cc(S(=O)(=O)Nc3cccc(C(F)(F)F)c3)ccc2N1 13000 nM, Cc1cc(C)n2c(Nc3ccccc3)c(-c3ccc(C)o3)nc2n1 16300 nM, Cc1ccc(NS(=O)(=O)c2cc3c(cc2-c2ccco2)NC(=O)CO3)cc1C 9190 nM, COc1cc(F)c(S(=O)(=O)N2CCCN(S(=O)(=O)c3ccc(N)cc3)CC2)c(F)c1 1300 nM, Cc1ccccc1NS(=O)(=O)c1ccc2c(c1)CCC(=O)N2 11600 nM, Cc1ccc(NS(=O)(=O)c2ccc(Cl)cc2)cc1C 23100 nM, O=C1CCc2cc(Cl)c(S(=O)(=O)Nc3ccc(Cl)c(Cl)c3)cc2N1 73 nM, Nc1cccc(S(=O)(=O)N2CCN(S(=O)(=O)c3ccc4c(c3)OCCO4)CC2)c1 91.9 nM

Potency, inactive:
Cc1ccc(NS(=O)(=O)c2cc3c(cc2/C=C/c2ccccc2)NC(=O)CO3)cc1C, O=C1c2ccccc2C(=O)N1Cc1ccncc1, O=C1c2ccccc2C(=O)N1c1ccccc1O, O=C1c2ccccc2C(=O)N1c1cccc2cnccc12, O=S1(=O)N=C(Oc2cccc(-c3ccccc3)c2)c2ccccc21, COc1ccc(-c2nc3cccc(C)n3c2Nc2ccc(C)cc2)cc1, O=C1c2ccccc2C(=O)N1c1ccc(Cl)cc1, O=S1(=O)N=C(Oc2ccccc2Br)c2ccccc21, O=C1CCc2cc(S(=O)(=O)Nc3ccc(-c4ccccc4)cc3)ccc2N1, O=C(O)c1ccccc1OC1=NS(=O)(=O)c2ccccc21, O=C1NS(=O)(=O)c2ccccc21, Cc1ccc2nc(-c3ccc(C)o3)c(NC3CCCC3)n2c1, O=S1(=O)N=C(Sc2ccc3c(c2)OCCO3)c2ccccc21, Cc1ccccc1Nc1c(-c2ccc(Cl)s2)nc2ccccn12, Cc1ccc(N2C(=O)c3ccccc3C2=O)c(C)c1, Cc1ccccc1Nc1c(-c2ccccc2)nc2cccc(C)n12, O=C1c2ccccc2C(=O)N1c1cccc(Cl)c1, COC(=O)c1ccccc1S(=O)(=O)Nc1cc(=O)c2ccccc2[nH]1, CCCCN1C(=O)c2ccccc2C1=O, O=C1c2ccccc2C(=O)N1Cc1ccccc1, O=C1c2ccccc2C(=O)N1c1cccc2cccnc12, O=S1(=O)N=C(Oc2cccc3ccccc23)c2ccccc21, CC(=O)Nc1ccccc1OC1=N[S+](=O)([O-])c2ccccc21, Nc1ccccc1OC1=NS(=O)(=O)c2ccccc21, O=C1c2ccccc2C(=O)N1c1cccc2ccncc12, Cc1ccc(Nc2c(-c3ccc(C)o3)nc3cccc(C)n23)cc1, O=S1(=O)N=C(N2CCOCC2)c2ccccc21, O=C1CCc2cc(S(=O)(=O)Nc3ccncc3)ccc2N1
